Compound activity: PubChem, National Center for Advancing Translational Sciences (NCATS)
HCV inh: HCV inhibition; Huh7.5.1 HCVcc-Cre infection, luciferase reporter, 44 h; Potency, µM (doses to about 41.8 µM), for inactives: at the highest dose activity change, negative = inhibition, hits mostly inhibitors; 3.4% of 340,000 active; AID 651820; note: potency is the fitted concentration of half-maximal effect; % is set by controls: 0 for no effect and ±100 for the full control effect
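Compounds are dispensed onto cells plated 4 h earlier at 1,000 per well, with HCVcc-Cre virus (about 0.5 moi) added next. Following 44 h of culture, luminescent signal is measured for 15 sec after 15 min with substrate at room temperature.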
Pf growth 48h: inhibits P. falciparum growth in the first generation, 48 h | 5.9% of 310,000 active | P. falciparum luciferase growth in erythrocytes, 48 h | Potency, µM (doses to about 28.7 µM), for the others: at the top dose activity change, negative = inhibition, actives largely listed as inhibitors; note: potency is the fitted concentration of half-maximal effect; % is set by controls: 0 for no effect and ±100 for the full control effect
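In quantitative HTS format, infected erythrocytes bearing luciferase-reporter parasites were treated for a single generation at 37 C. Luminescence after adding detection reagent served as the growth measure.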
HCMV antiviral: blocks human cytomegalovirus replication | HFF cells, HCMV-luciferase reporter, 72 h; stronger effect = lower value | activity change, negative = inhibition, % at 57.5 µM | AID 1259415 | 4.5% of 410,000 active; in the data active = activity change below about -60%; inconclusive = no clear call, values can overlap the other calls; inactive = above about -39%; note: % is set by controls: 0 for no effect and ±100 for the full control effect
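Inhibition of viral replication was scored as loss of reporter luminescence in HFFs infected with HCMV-luciferase (MOI 1 PFU/cell) for 72 h; compounds tested at 2 doses, normalized to buffer and Salinomycin controls.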
Pf growth 96h: P. falciparum growth inhibition at 96 hour, primary screen for plastid delayed-death inhibitors; AID 504834; Potency, µM (titrated, usually from 28.7 µM), without a hit: top-dose activity change, negative = inhibition, hits mostly inhibitors; 6.9% of 320,000 active; P. falciparum luciferase reporter growth, 96 h; note: potency is the fitted concentration of half-maximal effect; % is set by controls: 0 for no effect and ±100 for the full control effect
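Plates of compound plus infected erythrocytes (2% hematocrit, 0.05% parasitemia final) incubate 96 hours, 37 C, 5% CO2. Detection reagent added; reduced luminescence from the parasites' luciferase reporter flags inhibition.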
HCV inh confirm: confirmation of hepatitis C virus inhibitors | shares compounds with HCV inh | HCVcc-Cre infectious virus cell assay, luciferase, inhibition | Potency, µM (top dose mostly 41.8 µM), inactives show at the highest dose activity, negative = inhibition, actives largely listed as inhibitors | 78% of 640 active | AID 720575; note: potency is the fitted concentration of half-maximal effect; nearly all actives have a fitted effect of over 80% in size
HCV host tox: host cell cytotoxicity counter-screen for HCV inhibitors; AID 720576; Potency, µM (series often up to 41.8 µM), for inactives: at the highest dose activity change, negative = cytotoxicity, most hits filed as inhibitors; shares compounds with HCV inh; HCV host cell line cytotoxicity counterscreen; 22% of 640 active;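 note: potency is the fitted concentration of half-maximal effect; 44 h compound exposure; % is set by controls: 0 for no effect and ±100 for the full control effect; nearly all actives have a fitted effect of over 55% in size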
* hit, by the source's call; [ ] = dose if it differs, or a comment. The list is not random: actives were taken first. Their share in the collection is about 13%. Unless noted, calls come from the whole dose curve; as a rule, active = well fitted curve in the direction sought with a large enough effect; inconclusive = small, poorly fitted or top-dose-only effect, or another doubt; inactive = no such curve, though single readings can be large; an effect the other way counts as inactive or inconclusive.

How did COc1cccc(C(=O)Nc2ccc3nc(N4CCOCC4)cc(C)c3c2)c1 do in these assays?
HCV inh: inconclusive; Pf growth 48h: 15µM*; HCMV antiviral: -9; Pf growth 96h: 0.47µM*; HCV inh confirm: 2.8µM*; HCV host tox: 17%

What do the screens show for `Cc1ccc2c(c1)c1c3n2CC(=C2C(=O)OC(C)(C)OC2=O)NC3CCC1` (configuration not stated)?
HCV inh: 5µM*; Pf growth 48h: inconclusive; HCMV antiviral: -24; Pf growth 96h: 0.19µM*; HCV inh confirm: 28µM*; HCV host tox: -34%

What do the screens show for `CCC(=O)Nc1ccc(S(=O)(=O)N2CCc3ccccc32)cc1`?
HCV inh: -15%; Pf growth 48h: 27%; HCMV antiviral: -23; Pf growth 96h: -5%

Results for CNc1nc(N/N=C/c2cc3c(cc2[N+](=O)[O-])OCO3)nc(Nc2ccccc2)n1 ?
HCV inh: 1µM*; Pf growth 48h: 2.6µM*; HCMV antiviral: -99*; Pf growth 96h: -13%; HCV inh confirm: 14µM*; HCV host tox: 31µM*

Results for C[C@@H](CSc1ccc(Br)cc1)CN1CC[C@H](NC(=O)OCc2ccccc2)CCC1=O ?
HCV inh: 4.5µM*; HCMV antiviral: -25; HCV inh confirm: 14µM*; HCV host tox: -63%

What do the screens show for `O=C(C[C@@H]1C/C=C\C[C@@H](NC(=O)OCC2c3ccccc3-c3ccccc32)C(=O)OCCNC1=O)N[C@@H](CO)Cc1ccccc1`?
HCV inh: 1.8µM*; HCMV antiviral: -8; HCV inh confirm: inconclusive; HCV host tox: -13%

Results for CN1CCN(c2ccc(CNS(=O)(=O)Cc3cccc(C(F)(F)F)c3)cc2)CC1 ?
HCV inh: 5.6µM*; Pf growth 48h: -26%; HCMV antiviral: inconclusive; Pf growth 96h: -22%; HCV inh confirm: 5.6µM*; HCV host tox: 2.5µM*

How did COc1ccc(C(=O)c2cn(Cc3ccccc3)c3ccccc3c2=O)cc1OC do in these assays?
HCMV antiviral: -10

What do the screens show for `CC(Oc1ccc(Cl)cc1Cl)c1nc(-c2ccc(NC(=O)c3ccncc3)cc2)no1` (configuration not stated)?
HCV inh: 2.8µM*; Pf growth 48h: 15µM*; HCMV antiviral: -101*; Pf growth 96h: 9.3µM*; HCV inh confirm: 7µM*; HCV host tox: 11µM*

How did CCOc1ccccc1C(=O)Nc1ccc2nc(N3CCN(c4ncccn4)CC3)cc(C)c2c1 do in these assays?
HCV inh: 2.2µM*; HCV inh confirm: 5µM*; HCV host tox: -79%

What do the screens show for `COc1ccc(-c2nc(CN3CCN(c4ncnc5ccccc45)CC3)c(C)o2)c(OC)c1`?
HCV inh: 5µM*; Pf growth 48h: inconclusive; HCMV antiviral: -82*; Pf growth 96h: 8%; HCV inh confirm: 5µM*; HCV host tox: 7.9µM*

Results for c1coc(CNc2nc3nonc3nc2NCc2ccco2)c1 ?
HCV inh: inconclusive; Pf growth 48h: 1%; HCMV antiviral: -72*; Pf growth 96h: inactive; HCV inh confirm: 2.2µM*; HCV host tox: -23%

What do the screens show for `Cc1ccc(/C=C/C(=O)Nc2ccc([N+](=O)[O-])cc2)o1`?
HCV inh: -24%; Pf growth 48h: -5%; HCMV antiviral: 16; Pf growth 96h: -3%

What do the screens show for `Cc1ccccc1OC(=O)CSc1nnc(-c2ccc3c(c2)OCO3)o1`?
HCMV antiviral: 1

How did COC(=O)NNC(=O)CCCOc1ccc(Cl)cc1Cl do in these assays?
HCV inh: 6%; Pf growth 48h: 1%; HCMV antiviral: -11; Pf growth 96h: 38%

What do the screens show for `COC(=O)[C@@]12C[C@@H](CC(=O)NCCCCc3ccccc3)C(=O)N(Cc3ccc4c(c3)OCO4)C1=CCC(C)(C)C2`?
HCMV antiviral: 38

How did CCc1ccc(NC(=O)CSc2nc3n[nH]c(C)c3c(=N)n2-c2cccc(OC)c2)cc1 do in these assays?
HCV inh: 7.1µM*; Pf growth 48h: inconclusive; HCMV antiviral: -38; Pf growth 96h: inconclusive; HCV inh confirm: 14µM*; HCV host tox: 20%

What do the screens show for `COc1ccc(CCNc2ncnc3[nH]ncc23)cc1OC`?
HCV inh: inconclusive; Pf growth 48h: 3%; HCMV antiviral: inconclusive; Pf growth 96h: 15µM*; HCV inh confirm: 8.9µM*; HCV host tox: -21%

Results for Cc1nc(-c2ccc(C(=O)Nc3cccc(Br)c3)cc2)cs1 ?
HCV inh: 4.5µM*; Pf growth 48h: 63%; HCMV antiviral: -68*; Pf growth 96h: -9%; HCV inh confirm: 2.8µM*; HCV host tox: 4µM*

How did Cc1ccc(CNC(=O)c2c(-c3cccc(Br)c3)noc2C)o1 do in these assays?
HCMV antiviral: -11

Results for C=C(NC(=O)C(=C)NC(=O)c1csc(C2=NC3c4csc(n4)C4NC(=O)c5csc(n5)C(C(C)(O)C(C)O)NC(=O)C5CSC(=N5)/C(=C/C)NC(=O)C(C(C)O)NC(=O)c5csc(n5)C3(CC2)NC(=O)C(C)NC(=O)C(=C)NC(=O)C(=C)NC(=O)C(C(C)C)NC2C=Cc3c(C(C)O)cc(nc3C2O)C(=O)OC4C)n1)C(N)=O (configuration not stated) ?
HCV inh: 4µM*; HCMV antiviral: -98*; HCV inh confirm: 2.5µM*; HCV host tox: 3.1µM*

Results for Cc1c(-c2ccc(Cl)cc2)c(=O)oc2c(CN3CCN(C)CC3)c(O)ccc12 ?
HCMV antiviral: -28

What do the screens show for `COc1ccccc1CC(=O)Nc1cc2oc3ccccc3c2cc1OC`?
HCV inh: 4µM*; Pf growth 48h: inconclusive; HCMV antiviral: -8; Pf growth 96h: inconclusive; HCV inh confirm: 13µM*; HCV host tox: 22%

How did COc1ccc(-c2ccc(SCC(=O)NCc3ccc4c(c3)OCO4)nn2)cc1OC do in these assays?
HCV inh: 2.8µM*; Pf growth 48h: 26%; HCMV antiviral: 30; Pf growth 96h: 19%; HCV inh confirm: -25%; HCV host tox: -9%

Results for CC(C)COC(=O)N(C)C[C@H]1OCc2cnnn2CCCC(=O)N([C@@H](C)CO)C[C@H]1C ?
HCMV antiviral: -3

Results for CCOc1ccc(NC(=O)CN(C)Cc2cc(=O)n3c(-c4ccccc4)csc3n2)cc1OCC ?
HCV inh: 6.3µM*; Pf growth 48h: inconclusive; HCMV antiviral: 15; Pf growth 96h: inconclusive; HCV inh confirm: inconclusive; HCV host tox: 25%

Results for Cc1c(Cl)cccc1NC(=O)CCC(=O)NNC(=O)c1ccccc1 ?
HCV inh: -2%; Pf growth 48h: 20%; HCMV antiviral: -12; Pf growth 96h: 26%

What do the screens show for `Cc1ccc(N2CCN(S(=O)(=O)c3ccc(F)c(C(=O)Nc4ccc(Cl)cc4Cl)c3)CC2C)cc1` (configuration not stated)?
HCMV antiviral: -29
